Consider 40 sequences from the OligoGym collection.
Also: reference of the scale not given here.

In the first assay the target is SYT2. The experiment in a line: pooled miR-30 sensor sort-seq; sequence = guide strand. The note with it: shRNA.
Sequence TTTGGCAAACATGTCCTCCTGA yielded a sensor-assay potency score (higher = more potent) of 0.92.

The sequence TATCTCATTGAATAACTTCTCC came in with a sensor-assay potency score (higher = more potent) of -0.214.

Sequence TTGGCCAGCATGTCGGACCAGT returned a sensor-assay potency score (higher = more potent) of -0.931.

The sequence TTTCTGAATCTGCTCGAAGGGG yielded a sensor-assay potency score (higher = more potent) of -0.751.

With TATTTCTTCTTCTTGTCAGGAA, the sensor-assay potency score (higher = more potent) worked out at 0.447.

As for TTGACATAAGGGTCTGAGGTGC, the sensor-assay potency score (higher = more potent) was -0.653.

Sequence TTTGGTCTCATATTTCTTCTTC registered a sensor-assay potency score (higher = more potent) of 0.677.

With TTTATCTCATTGAATAACTTCT, the sensor-assay potency score (higher = more potent) was -0.172.

As to TACCTGGACTTTCTGAATCTGC, the sensor-assay potency score (higher = more potent) is -0.968.

Consider TTGAATAACTTCTCCTTCAGTT, for which the sensor-assay potency score (higher = more potent) stood at 0.105.

Regarding TTCTGAATCTGCTCGAAGGGGA, the sensor-assay potency score (higher = more potent) stood at 0.015.

Another assay has as its target SYTL1. The description is as above. The note with it: shRNA.
The sequence TTGAACACAGGGCTGAGGCTGC displayed a sensor-assay potency score (higher = more potent) of 0.21.

On to TTCCTGCGCATAGACGCTCGGA, for which the sensor-assay potency score (higher = more potent) is -0.515.

Take TTCTTCACCGCCGTCTTGCGCT: the sensor-assay potency score (higher = more potent) is -1.02.

Take TTGACGTAGGGGTCCGAGCGGC: the sensor-assay potency score (higher = more potent) is -0.281.

TTTCACAGCAGCCTCAGCCTCC registered a sensor-assay potency score (higher = more potent) of -0.778.

Take TAGACGCTCGGACAAGGTCAGA: the sensor-assay potency score (higher = more potent) was -1.39.

The sequence TTCACCGCCGTCTTGCGCTTGC had a sensor-assay potency score (higher = more potent) of -0.681.

On to TTATCCGGGAGGAGGTAGCTTT, for which the sensor-assay potency score (higher = more potent) is -1.36.

Sequence TTCTCTTTCACAGCAGCCTCAG gave a sensor-assay potency score (higher = more potent) of -1.16.

TGAGGTCCAACAGTCCTTCAGT had a sensor-assay potency score (higher = more potent) of -0.459.

Consider TCGCACAACCCTTGTACGCTGG, for which the sensor-assay potency score (higher = more potent) is -0.836.

The sequence TTGTACGTAAGTGTCCAGGGAT displayed a sensor-assay potency score (higher = more potent) of 0.203.

The target in another assay is SYTL4. Described as above. As to conditions: shRNA.
Consider TTCTTTAGTCGCCTAATCCTTT, for which the sensor-assay potency score (higher = more potent) is -1.13.

Take TAATCCTTTTCTCATCTGCTTT: the sensor-assay potency score (higher = more potent) is -1.12.

For TCATGTACCACATCTTCTGGGC, the sensor-assay potency score (higher = more potent) was found to be 0.653.

As for TTCATGTACCACATCTTCTGGG, the sensor-assay potency score (higher = more potent) came out at 0.0201.

The sequence TTAGTGTACTCTGAAGGCCTGA displayed a sensor-assay potency score (higher = more potent) of -0.464.

As to TTTGGGAGCAGACATCTTCTTC, the sensor-assay potency score (higher = more potent) is -0.722.

Sequence TTATCCAGAGAGTCTCTCCTGG registered a sensor-assay potency score (higher = more potent) of -0.0866.

Turning to AACACTGAGAATCAAATCCTTT, the sensor-assay potency score (higher = more potent) is -1.16.

TTCAACTCTATTTCCTTGGCGC gave a sensor-assay potency score (higher = more potent) of 0.409.

Regarding TTTCATGTACCACATCTTCTGG, the sensor-assay potency score (higher = more potent) was -0.423.

The sequence TAGTGGATTAACAGTGTCCCGC gave a sensor-assay potency score (higher = more potent) of -0.966.

In turn, TTTCTTCAACTCTATTTCCTTG registered a sensor-assay potency score (higher = more potent) of -0.969.

The target in another assay is TAAR8. The assay is described as above. The note with it: shRNA.
Take TAGCCTTTAAAACATCTCCACT: the sensor-assay potency score (higher = more potent) is -0.818.

TAATAAGCACTCCAACAGCAAA returned a sensor-assay potency score (higher = more potent) of -1.57.

Sequence TCAATTAATATATCAACTGTAT had a sensor-assay potency score (higher = more potent) of -0.769.

TCAGTAACCACAATGTACCTGT: the sensor-assay potency score (higher = more potent) turned out to be 0.327.

The sequence TAATATATCAACTGTATACGGT came in with a sensor-assay potency score (higher = more potent) of -0.194.
